# Test results taken from the supplement of paper PMC10849652.
# Of roughly 7,900 targets only a part is listed; those with a hit were picked by preference. About 0.6% of all pairs of compound and target were hits. Unmarked numbers belong to inactive results.
# How the values were obtained:
# Experiment in all cases: log2 fold change, soluble protein after heating vs DMSO (PISA); higher = thermal stabilisation; K562 cells, 10 uM, 30 min; active = over 0.2 and 3.5 SD of the protein, either way, in both replicates (recomputed)
# [1] = compound: NC(=O)Nc1cc(-c2cccc(F)c2)sc1C(=O)N[C@H]1CCCNC1
# In short: (§1)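 K562 cells (2×10^6 cells/mL) were treated with 10 μM compound for 30 min, and aliquots were heated for 3 min over 48°C-58°C. Pooled aliquots were extracted in PBS with 0.5% NP-40 at 4°C, and the supernatant after 21,000xg for 90 min was measured by TMTpro 16plex LC-MS/MS with channel sums equalised. Reported thermal stability, relative to control samples and from duplicates, is a log2 fold change.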
# [2] = compound: NC(=O)c1cnc(N[C@@H]2CCCC[C@@H]2N)nc1Nc1cccc(-n2nccn2)c1
# In short: as §1
# [3] = compound: NC1(c2ccc(-c3nc4ccn5c(=O)[nH]nc5c4cc3-c3ccccc3)cc2)CCC1
# In short: as §1
# [4] = compound: NCC(=O)Nc1ccc(-n2nc(C(F)(F)F)cc2-c2ccc3c(ccc4ccccc43)c2)cc1
# In short: as §1
# entinostat = compound: Nc1ccccc1NC(=O)c1ccc(CNC(=O)OCc2cccnc2)cc1 [entinostat]
# In short: as §1
# vorinostat = compound: O=C(CCCCCCC(=O)Nc1ccccc1)NO [vorinostat]
# In short: as §1
# citarinostat = compound: O=C(CCCCCCNC(=O)c1cnc(N(c2ccccc2)c2ccccc2Cl)nc1)NO [citarinostat]
# In short: as §1
# silmitasertib = compound: O=C(O)c1ccc2c(c1)nc(Nc1cccc(Cl)c1)c1ccncc12 [silmitasertib]
# In short: as §1
# [5] = compound: O=C1NC(=O)C(c2cnc3ccccn23)=C1c1cn2c3c(cc(F)cc13)CN(C(=O)N1CCCCC1)CC2
# In short: as §1
# [6] = compound: c1cc(OCCN2CCCCC2)cc(-c2n[nH]c3ccc(-c4nnc[nH]4)cc23)c1
# In short: as §1
# Sequence of UniProt Q9Y2A7 (Q9Y2A7 whole entry, looked up): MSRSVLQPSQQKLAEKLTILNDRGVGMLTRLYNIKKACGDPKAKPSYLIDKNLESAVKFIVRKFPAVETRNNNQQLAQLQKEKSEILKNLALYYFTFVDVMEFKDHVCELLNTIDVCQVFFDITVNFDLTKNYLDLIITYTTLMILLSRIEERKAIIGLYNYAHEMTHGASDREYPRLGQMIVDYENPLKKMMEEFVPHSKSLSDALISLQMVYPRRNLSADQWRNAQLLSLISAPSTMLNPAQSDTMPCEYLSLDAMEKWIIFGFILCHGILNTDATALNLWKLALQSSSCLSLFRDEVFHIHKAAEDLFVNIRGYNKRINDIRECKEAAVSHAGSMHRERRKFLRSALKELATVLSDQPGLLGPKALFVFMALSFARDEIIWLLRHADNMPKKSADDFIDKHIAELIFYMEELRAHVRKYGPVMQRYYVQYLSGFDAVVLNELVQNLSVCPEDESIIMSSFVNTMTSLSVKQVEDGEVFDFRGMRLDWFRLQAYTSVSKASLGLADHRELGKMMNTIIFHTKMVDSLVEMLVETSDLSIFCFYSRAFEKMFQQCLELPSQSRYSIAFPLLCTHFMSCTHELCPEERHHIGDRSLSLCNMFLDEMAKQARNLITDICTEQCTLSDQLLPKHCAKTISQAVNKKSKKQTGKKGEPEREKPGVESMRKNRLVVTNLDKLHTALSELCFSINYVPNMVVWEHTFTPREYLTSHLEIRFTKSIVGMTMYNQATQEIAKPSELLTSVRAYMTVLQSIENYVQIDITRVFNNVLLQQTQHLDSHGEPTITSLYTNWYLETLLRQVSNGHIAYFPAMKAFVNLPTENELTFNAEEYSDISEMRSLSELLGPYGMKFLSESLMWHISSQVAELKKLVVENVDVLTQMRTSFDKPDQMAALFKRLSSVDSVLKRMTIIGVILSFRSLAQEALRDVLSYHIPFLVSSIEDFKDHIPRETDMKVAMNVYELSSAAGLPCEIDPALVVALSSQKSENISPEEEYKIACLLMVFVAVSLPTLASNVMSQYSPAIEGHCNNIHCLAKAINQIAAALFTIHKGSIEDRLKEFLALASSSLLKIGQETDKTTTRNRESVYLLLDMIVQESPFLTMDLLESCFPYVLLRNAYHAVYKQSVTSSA
# Sequence of UniProt O75438 (O75438 whole entry, looked up): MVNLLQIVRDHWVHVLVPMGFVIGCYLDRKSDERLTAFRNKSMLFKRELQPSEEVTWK
# Sequence of UniProt Q9H1E3 (Q9H1E3 whole entry, looked up): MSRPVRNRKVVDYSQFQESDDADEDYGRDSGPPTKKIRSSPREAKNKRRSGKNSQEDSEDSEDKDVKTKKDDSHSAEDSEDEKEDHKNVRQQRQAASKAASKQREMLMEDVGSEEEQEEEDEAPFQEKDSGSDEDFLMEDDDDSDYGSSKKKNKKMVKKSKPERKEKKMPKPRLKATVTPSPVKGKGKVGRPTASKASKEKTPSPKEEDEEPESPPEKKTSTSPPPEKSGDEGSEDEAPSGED
# Sequence of UniProt Q96D46 (Q96D46 whole entry, looked up): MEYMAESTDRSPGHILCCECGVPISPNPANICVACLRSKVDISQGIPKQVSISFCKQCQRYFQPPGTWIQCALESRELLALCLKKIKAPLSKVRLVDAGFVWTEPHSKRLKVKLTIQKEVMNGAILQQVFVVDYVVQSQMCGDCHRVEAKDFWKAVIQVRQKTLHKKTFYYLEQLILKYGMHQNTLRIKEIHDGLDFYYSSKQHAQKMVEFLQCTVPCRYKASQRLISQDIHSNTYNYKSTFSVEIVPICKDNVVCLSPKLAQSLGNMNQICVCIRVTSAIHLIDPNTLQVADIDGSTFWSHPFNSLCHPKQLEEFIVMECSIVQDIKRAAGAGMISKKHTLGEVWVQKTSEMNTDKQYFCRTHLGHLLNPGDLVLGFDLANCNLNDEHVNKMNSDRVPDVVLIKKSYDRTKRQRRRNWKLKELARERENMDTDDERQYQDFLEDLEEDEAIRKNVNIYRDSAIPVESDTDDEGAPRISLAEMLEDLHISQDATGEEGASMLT
# Sequence of UniProt Q9H081 (Q9H081 whole entry, looked up): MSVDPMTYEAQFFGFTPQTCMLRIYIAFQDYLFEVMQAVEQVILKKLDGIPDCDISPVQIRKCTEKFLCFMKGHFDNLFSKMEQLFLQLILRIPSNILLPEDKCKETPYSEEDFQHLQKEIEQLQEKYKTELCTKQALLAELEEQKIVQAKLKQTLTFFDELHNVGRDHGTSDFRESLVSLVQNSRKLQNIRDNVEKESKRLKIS
# Sequence of UniProt Q13469 (Q13469 whole entry, looked up): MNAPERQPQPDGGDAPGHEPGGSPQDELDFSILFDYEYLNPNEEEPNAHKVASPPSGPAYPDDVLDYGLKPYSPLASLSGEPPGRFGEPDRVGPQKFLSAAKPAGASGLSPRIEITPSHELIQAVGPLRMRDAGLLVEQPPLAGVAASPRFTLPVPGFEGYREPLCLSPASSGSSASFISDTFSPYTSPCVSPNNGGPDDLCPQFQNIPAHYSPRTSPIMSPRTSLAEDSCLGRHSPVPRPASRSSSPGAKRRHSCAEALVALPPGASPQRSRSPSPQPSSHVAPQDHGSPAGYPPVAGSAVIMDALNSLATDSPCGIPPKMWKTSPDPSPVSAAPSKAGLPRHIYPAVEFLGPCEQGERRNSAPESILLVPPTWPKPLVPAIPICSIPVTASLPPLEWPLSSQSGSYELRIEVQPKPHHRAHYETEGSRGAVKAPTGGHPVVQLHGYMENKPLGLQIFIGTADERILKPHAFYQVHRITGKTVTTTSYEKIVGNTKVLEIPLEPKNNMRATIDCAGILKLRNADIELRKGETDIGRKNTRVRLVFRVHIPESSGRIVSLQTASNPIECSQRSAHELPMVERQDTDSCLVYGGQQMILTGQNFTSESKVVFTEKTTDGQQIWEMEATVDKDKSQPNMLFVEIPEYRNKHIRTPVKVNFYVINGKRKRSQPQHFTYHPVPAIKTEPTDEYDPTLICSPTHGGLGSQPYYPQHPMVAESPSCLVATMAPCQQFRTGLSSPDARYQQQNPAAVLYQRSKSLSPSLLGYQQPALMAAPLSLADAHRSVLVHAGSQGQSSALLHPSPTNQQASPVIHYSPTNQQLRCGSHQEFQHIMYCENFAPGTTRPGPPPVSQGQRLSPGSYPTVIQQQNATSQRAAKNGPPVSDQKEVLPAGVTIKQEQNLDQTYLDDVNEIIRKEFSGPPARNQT
# Sequence of UniProt O14524 (O14524 whole entry, looked up): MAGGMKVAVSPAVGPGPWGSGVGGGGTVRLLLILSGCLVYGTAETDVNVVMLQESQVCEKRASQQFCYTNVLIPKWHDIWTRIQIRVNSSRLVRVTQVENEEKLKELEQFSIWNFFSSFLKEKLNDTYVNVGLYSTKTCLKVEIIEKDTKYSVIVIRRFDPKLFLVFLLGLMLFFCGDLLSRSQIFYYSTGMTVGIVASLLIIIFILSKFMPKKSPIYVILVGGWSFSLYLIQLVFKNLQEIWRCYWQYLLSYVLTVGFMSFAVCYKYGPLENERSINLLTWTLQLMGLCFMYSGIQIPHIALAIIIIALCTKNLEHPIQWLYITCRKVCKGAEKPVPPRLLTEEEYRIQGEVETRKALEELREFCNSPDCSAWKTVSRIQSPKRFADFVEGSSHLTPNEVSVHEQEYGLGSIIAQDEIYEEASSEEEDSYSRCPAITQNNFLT
# Sequence of UniProt Q8N6M0 (Q8N6M0 whole entry, looked up): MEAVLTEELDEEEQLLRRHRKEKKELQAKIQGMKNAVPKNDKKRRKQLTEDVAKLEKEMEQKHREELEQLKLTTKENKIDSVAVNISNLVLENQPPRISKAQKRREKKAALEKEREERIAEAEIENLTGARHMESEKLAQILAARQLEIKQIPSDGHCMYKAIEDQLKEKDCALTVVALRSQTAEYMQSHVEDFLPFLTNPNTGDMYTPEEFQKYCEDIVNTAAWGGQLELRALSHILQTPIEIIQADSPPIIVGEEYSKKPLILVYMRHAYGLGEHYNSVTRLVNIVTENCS
# Sequence of UniProt P55786 (P55786 whole entry, looked up): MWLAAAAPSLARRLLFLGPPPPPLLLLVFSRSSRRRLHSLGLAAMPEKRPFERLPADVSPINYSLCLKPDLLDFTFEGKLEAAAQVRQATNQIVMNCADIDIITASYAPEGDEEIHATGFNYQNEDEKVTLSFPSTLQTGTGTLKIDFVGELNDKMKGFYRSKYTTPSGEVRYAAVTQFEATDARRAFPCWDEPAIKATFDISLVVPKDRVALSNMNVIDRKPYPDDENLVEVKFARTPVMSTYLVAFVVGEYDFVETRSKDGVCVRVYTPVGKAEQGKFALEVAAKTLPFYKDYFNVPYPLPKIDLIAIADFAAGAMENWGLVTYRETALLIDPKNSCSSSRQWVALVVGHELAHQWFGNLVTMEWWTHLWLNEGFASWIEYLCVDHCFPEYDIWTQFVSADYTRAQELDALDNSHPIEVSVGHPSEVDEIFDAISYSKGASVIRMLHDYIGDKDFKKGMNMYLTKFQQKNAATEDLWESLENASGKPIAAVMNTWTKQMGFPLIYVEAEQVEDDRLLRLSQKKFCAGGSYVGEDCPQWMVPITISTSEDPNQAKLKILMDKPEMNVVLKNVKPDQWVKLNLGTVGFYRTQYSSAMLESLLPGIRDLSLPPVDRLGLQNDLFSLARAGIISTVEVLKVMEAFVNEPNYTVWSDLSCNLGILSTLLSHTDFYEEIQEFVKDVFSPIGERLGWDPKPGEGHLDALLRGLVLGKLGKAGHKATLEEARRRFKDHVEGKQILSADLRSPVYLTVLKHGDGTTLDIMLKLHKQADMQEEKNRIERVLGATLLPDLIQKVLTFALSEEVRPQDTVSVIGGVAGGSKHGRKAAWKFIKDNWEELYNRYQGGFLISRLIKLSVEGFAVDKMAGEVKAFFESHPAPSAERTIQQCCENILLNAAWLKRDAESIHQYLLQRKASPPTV
# Sequence of UniProt Q86WQ0 (Q86WQ0 whole entry, looked up): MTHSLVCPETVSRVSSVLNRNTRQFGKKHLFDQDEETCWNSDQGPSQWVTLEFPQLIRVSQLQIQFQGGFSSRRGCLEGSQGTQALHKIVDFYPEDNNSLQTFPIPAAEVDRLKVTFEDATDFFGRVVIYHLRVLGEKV
Target,log2 fold change [1],log2 fold change [2],log2 fold change [3],log2 fold change [4],log2 fold change (entinostat),log2 fold change (vorinostat),log2 fold change (citarinostat),log2 fold change (silmitasertib),log2 fold change [5],log2 fold change [6]
MRPS2 (UniProt Q9Y399),0.105,-0.079,-0.102,0.062,0.034,0.096,0.001,-0.103,-0.021,-0.01
MSH2 (UniProt P43246),-0.069,-0.06,-0.109,-0.138,0.074,0.032,0.089,0.037,-0.091,-0.003
NDUFB1 (UniProt O75438),0.053,-0.114,-0.007,-0.134,0.055,0.108,-0.026,-0.014,-0.124,0.012
NEMP1 (UniProt O14524),-0.007,-0.204,-0.078,-0.181,0.028,0.078,0.026,-0.019,-0.029,-0.113
ORC3 isoform 2 (UniProt Q9UBD5),0.018,-0.09,-0.093,-0.142,-0.004,0.236,0.023,0.058,0.008,-0.188
MKNK1 (UniProt Q9BUB5),0.226,-0.157,-0.158,-0.059,-0.026,-0.025,0.025,0.012,0.019,-0.042
NUP160 (UniProt Q12769),0.031,-0.058,-0.066,-0.062,0.008,0.05,0.018,0.075,0.021,-0.09
MRPS18B (UniProt Q9Y676),0.133,0,0.021,0.105,-0.047,0.08,-0.03,-0.061,-0.03,-0.026
NMNAT1 (UniProt Q9HAN9),0.171,0.145,0.197,0.081,0.002,-0.077,-0.033,0.201,0.259,-0.174
PAFAH1B3 (UniProt Q15102),-0.036,-0.012,-0.066,-0.019,0.057,0.043,-0.045,-0.045,-0.108,-0.028
NIBAN1 (UniProt Q9BZQ8),-0.118,-0.036,-0.169,-0.036,0.073,0.106,0.123,0.029,-0.069,-0.106
PAAF1 (UniProt Q9BRP4),0.028,-0.011,-0.078,0.019,0.006,-0.013,-0.003,-0.001,0.014,-0.025
MRPS12 (UniProt O15235),0.207,-0.053,-0.005,0.221,-0.017,0.038,0.01,-0.007,0.101,-0.056
MXRA7 (UniProt P84157),-0.097,0.037,0.037,-0.302 (active),0.008,0.003,-0.006,0.028,-0.013,0.061
NPEPPS (UniProt P55786),-0.02,-0.035,-0.046,-0.041,-0.007,0.076,0.048,-0.038,-0.003,-0.03
NARS2 (UniProt Q96I59),-0.05,0.057,-0.142,-0.02,0.012,0,0.043,-0.04,-0.064,-0.026
MIS12 (UniProt Q9H081),0.016,-0.084,-0.079,-0.101,0.027,0.123,0.014,0.016,0.02,-0.081
NFX1 (UniProt Q12986),0.157,0.008,0.659 (active),0.045,0.014,-0.016,-0.033,-0.006,-0.018,-0.019
NDUFB8 (UniProt O95169),0.028,0.083,-0.008,0.02,0.113,-0.075,-0.016,0.004,-0.172,-0.036
NUP210 (UniProt Q8TEM1),0.022,-0.173,-0.19,-0.126,0.047,0.054,0.022,-0.033,-0.004,-0.023

Target,log2 fold change [1],log2 fold change [2],log2 fold change [3],log2 fold change [4],log2 fold change (entinostat),log2 fold change (vorinostat),log2 fold change (citarinostat),log2 fold change (silmitasertib),log2 fold change [5],log2 fold change [6]
NISCH (UniProt Q9Y2I1),-0.052,-0.293,-0.354,-0.168,0.101,0.09,0.023,0.065,0.081,-0.147
NQO1 (UniProt P15559),-0.032,0.039,-0.018,-0.034,-0.013,-0.024,0.009,-0.058,-0.149,0.068
NMD3 (UniProt Q96D46),-0.159,-0.034,-0.098,-0.037,-0.001,0,0.085,-0.048,-0.071,-0.047
NR2C2AP isoform 2 (UniProt Q86WQ0),-0.082,-0.131,-0.05,-0.094,-0.02,-0.027,0.079,0.062,-0.092,-0.035
NOLC1 isoform 2 (UniProt Q14978),0.149,-0.031,-0.011,0.014,-0.043,0.009,0.109,-0.037,-0.037,-0.183
NDUFAF6 (UniProt Q330K2),0,-0.152,-0.291,0,0.026,0.122,0.086,-0.02,-0.065,-0.031
NDUFA12 (UniProt Q9UI09),-0.018,-0.038,-0.227,-0.061,0.04,0.077,0.07,-0.052,0.004,-0.033
OTUD6B (UniProt Q8N6M0),-0.122,-0.121,-0.167,-0.064,0.022,0.215,-0.013,0.059,-0.065,-0.053
"MTHFD1, A0A384N5Y3",-0.048,-0.033,0.17,-0.077,-0.059,0.013,0.024,-0.091,-0.056,0.041
NRDC isoform 2 (UniProt O43847),-0.01,-0.044,-0.057,-0.036,0.043,0.04,0.024,0.025,-0.05,-0.06
OSBP (UniProt P22059),-0.007,0.019,-0.17,-0.036,0.024,0.013,0.03,0.014,-0.131,-0.066
MORC3 (UniProt Q14149),0.024,-0.047,-0.241,-0.22,-0.021,-0.159,-0.118,0.201,-0.066,0.089
OXSM (UniProt Q9NWU1),0.016,0.068,-0.026,0.049,-0.019,-0.028,0.037,-0.04,-0.011,-0.015
NUMB (UniProt P49757),-0.088,-0.022,-0.002,-0.003,-0.041,0.037,0.009,0.007,-0.097,-0.032
MRPS10 (UniProt P82664),-0.014,0.004,-0.052,0.011,-0.033,0.057,0.07,-0.048,0,-0.08
MSH6 (UniProt P52701),-0.033,-0.091,-0.213,-0.191,0.229,0.273,0.347,0.14,-0.169,0.097
MITD1 (UniProt Q8WV92),0.016,-0.018,-0.387,-0.059,-0.08,0.057,-0.135,0.14,-0.176,0.228
MTOR (UniProt P42345),-0.016,-0.102,-0.315 (active),-0.111,0.042,0.049,0.035,0.102,-0.065,-0.004
NDUFS8 (UniProt O00217),-0.049,-0.042,-0.163,-0.018,0.065,0.019,0.024,-0.019,-0.052,-0.041
OTUD4 (UniProt Q01804),0.006,0.026,0.071,0.001,-0.051,0.016,-0.016,0.02,0.033,-0.061

Target,log2 fold change [1],log2 fold change [2],log2 fold change [3],log2 fold change [4],log2 fold change (entinostat),log2 fold change (vorinostat),log2 fold change (citarinostat),log2 fold change (silmitasertib),log2 fold change [5],log2 fold change [6]
NME2P1 (UniProt O60361),0.07,-0.146,-0.124,-0.306,-0.01,0.036,-0.114,0.048,-0.011,-0.161
NDUFA9 (UniProt Q16795),-0.025,-0.089,-0.112,-0.091,0.039,0.065,0.037,-0.016,-0.104,0.017
MUL1 (UniProt Q969V5),-0.029,-0.041,0.648 (active),-0.024,-0.007,0.086,-0.002,-0.018,-0.021,-0.049
OXR1 (UniProt Q8N573),0.03,0,-0.157,-0.008,0.023,-0.029,0.062,-0.009,-0.044,-0.001
NMT1 (UniProt P30419),-0.006,-0.043,-0.052,-0.129,0.008,0.031,-0.012,-0.015,0.022,-0.52 (active)
NCL (UniProt P19338),0.015,0.024,0.331,0.156,-0.093,-0.018,-0.105,0.2,0.147,-0.171
NUCKS1 (UniProt Q9H1E3),-0.405 (active),0.035,0.014,0.04,-0.01,-0.08,-0.022,-0.008,-0.044,0.079
MRPS17 (UniProt Q9Y2R5),-0.035,0.091,-0.138,-0.018,-0.027,0.191,0.05,-0.051,-0.047,0.02
MRPL47 (UniProt Q9HD33),0.024,0.058,0.039,0.057,0.028,-0.195,-0.087,-0.021,-0.011,0.336
MTHFD1 (UniProt P11586),-0.028,-0.011,0.094,-0.028,0.024,0.05,0.051,-0.039,-0.042,-0.021
"NA, A0A096LPI6",0.03,0.04,-0.012,0.016,-0.006,-0.02,0.022,0.024,-0.043,-0.015
NFATC2 (UniProt Q13469),-0.076,-0.203,-0.064,-0.075,0.147,-0.011,0.101,-0.078,-0.062,-0.258
MRPS25 (UniProt P82663),-0.031,0.046,0.04,0.04,0.021,-0.036,0.073,-0.053,0.062,-0.074
MNAT1 (UniProt P51948),-0.055,-0.039,0.005,-0.058,-0.028,-0.003,0.078,-0.015,-0.047,-0.036
NASP (UniProt P49321),-0.009,-0.081,-0.06,-0.054,0.035,0.028,0.035,0.063,-0.034,-0.02
MON2 isoform 5 (UniProt Q7Z3U7),-0.023,0.012,-0.107,-0.038,-0.003,0.097,0.056,0.021,-0.006,-0.003
MRPS9 (UniProt P82933),-0.03,-0.011,-0.117,0.018,0.008,0.167,0.035,-0.083,-0.019,-0.081
NSMCE2 (UniProt Q96MF7),0.065,-0.027,-0.008,-0.046,-0.115,0.128,-0.04,0.055,-0.068,-0.069
NCKAP1 isoform 2 (UniProt Q9Y2A7),0.066,-0.009,-0.12,-0.025,0.024,0.063,0.015,-0.029,-0.055,0.046
